# Test results taken from PubChem BioAssay AID1508625 (Wald Lab, School of Medicine, Case Western Reserve …, 2021).
# Experiment: enhancers of NK cell killing of ovarian tumor cells, primary screen, imaging, OVCAR3, primary NK cells, calcein-AM imaging (AID 1508625);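 note: compound given to NK cells 16 h before adding targets at 1.5 to 1 ratio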
# Conditions: OVCAR3 lysis by primary NK cells, at 5 µM; z-score: measured here: robust Z-score, single-point normalisation
SMILES,z-score,"corrected activity, negative = more killing [%]"
COc1ccc(C(=O)N2N=C(C3CCCCC3)CC2(O)C(F)(F)F)cc1OC (stereo not drawn),-1.58,-5.29
Cc1ccc(NC(=O)CCNC(=O)Cn2cnc3ccccc3c2=O)c(Br)c1,-0.149,-0.469
Cc1ccc(C(=O)Nc2cccc(C(=O)N3CCOCC3)c2)cc1Cl,-0.0182,-0.0326
CCOc1ccc(OCC(=O)NC(C)C)cc1,-2.82,-5.07
NC(=O)c1ccccc1NC(=O)c1ccc(-c2cccc(Cl)c2)o1,-1.94,-6.51
O=C(Nc1ccc2c(c1)OCCO2)c1cc2cc3ccc(Cl)cc3nc2o1,-0.854,-3.48
O=C(c1ccc([N+](=O)[O-])cc1)N1N=C(C2CC2)CC1(O)C(F)F (stereo not drawn),-1,-2.43
CC(C)(C)C1CCC(=O)C(C2(O)C(=O)Nc3ccc(Br)cc32)C1 (stereo not drawn),-0.998,-3.34
COC(=O)c1ccc(COC(=O)c2ccncc2)cc1,-0.393,-0.707
COc1ccc(C(=O)Nc2ccc3oc(-c4ccccc4)nc3c2)cc1OC,-1.28,-2.95
C=CCSc1nc(C)c2cc(C)ccc2n1,-0.675,-2.18
OCCNCCCOc1cccc(Cl)c1Cl,0.743,2.34
Cc1ccc(C(=O)COC(=O)c2ccc(N3C(=O)C4CCC(C)CC4C3=O)cc2)cc1[N+](=O)[O-] (stereo not drawn),-1.37,-2.55
O=C1C(=O)N(Cc2cccnc2)C(c2ccccc2)C1=C(O)c1ccc(F)cc1 (stereo not drawn),-0.837,-1.93
CC(=O)c1ccc(NC(=O)c2ccc(N)cc2)cc1,-1.81,-8.59
CCCCC(=O)NC(=S)Nc1ccc(Cl)c(C(=O)O)c1,-1.64,-4.41
Brc1ccc(-c2noc(CSc3ccccc3)n2)cc1,-0.187,-0.336
Cc1cc(Cl)ccc1OC(C)C(=O)n1cnc2ccccc21 (stereo not drawn),-0.42,-1.02
CON1C(=O)C(C)(C)N(OC)C(=O)C1(C)C,0.733,2.31
Cc1ccc(NC(=O)c2cc(S(=O)(=O)NCCc3ccccc3)ccc2F)cc1F,-1.35,-5

SMILES,z-score,"corrected activity, negative = more killing [%]"
Cc1ccccc1C(=NS(=O)(=O)c1ccc(Br)cc1)Nc1ccccc1,-1.18,-3.32
O=C(O)CSCCC(=O)Nc1ccc(F)cc1,-1.93,-7.17
Cc1cc2c(cc1C)NC(c1coc3ccc(Cl)cc3c1=O)C1=C(CC(C)(C)CC1=O)N2 (stereo not drawn),-0.968,-2.17
Cc1ccc(C(=O)Oc2ccc(C(=S)N3CCOCC3)cc2)cc1,-1.5,-4.83
O=C(CCCn1c(=S)[nH]c2cc3c(cc2c1=O)OCO3)N1CCN(Cc2ccc3c(c2)OCO3)CC1,-0.54,-2.04
O=C1C2CCCCC2C(=O)N1c1cccc2ccccc12 (stereo not drawn),-0.712,-3.38
Cc1cc(Cl)ccc1OCC(=O)Nc1cccc2c1C(=O)c1ccccc1C2=O,-1.45,-3.52
CCOc1ccc(Br)cc1S(=O)(=O)N1CCN(c2ccc(C)cc2C)CC1,-0.676,-1.21
O=C(Nc1ccc(Oc2ccccc2)cc1)c1nn(-c2ccc(Cl)cc2)c(=O)c2ccccc12,-1.69,-3.15
O=C1C2C3C=CC(C3)C2C(=O)N1CCCO (stereo not drawn),-0.311,-1
CCOc1ccc2nc(SCC(=O)Nc3ccccc3Oc3ccccc3)sc2c1,-1.24,-3.99
COc1ccc(-c2ccc3c(N)c(C(=O)NCCc4ccc(Cl)cc4)sc3n2)cc1,-0.492,-1.65
COC(=O)c1ccc(-n2nnnc2SCC(=O)Nc2ccc(F)cc2)cc1,-2,-6.69
O=C(c1cccc(NS(=O)(=O)Cc2ccccc2)c1)N1CCOCC1,-0.945,-1.7
O=C(NC1CCCCCC1)c1coc(=O)c2ccccc12,-0.781,-2.46
CC(=O)Nc1ccc(N=Cc2ccc(C)cc2)cc1,-0.8,-3.8
O=CN1CCN(c2nc3ccccc3nc2C(F)(F)F)CC1,-1.02,-2.49
Cc1cc(C)cc(NC(=O)c2cc(S(=O)(=O)NC3CCCCC3)ccc2F)c1,-1.42,-5.25
Cc1ccc(S(=O)(=O)n2cnc3ccccc32)cc1C,-2.79,-9
